Assay results published in PubChem BioAssay (NCI).
The panel holds about 83,000 compounds, 20% with a hit somewhere; the sample as a whole holds those more often.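 Values shown are percent growth following 48 h exposure of cells in 96-well plates to a single concentration of compound; below 10 was considered active.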 Values without a mark were called inactive. Active and inactive are the calls of the source.

Assays:
Test in all cases: NCI-60 one-dose screen, 48 h (100 = growth as untreated, 0 = no growth, -100 = all killed)
Conditions in all cases: 10 µM unless noted
T-47D breast = tested on: T-47D breast
BT-549 breast = tested on: BT-549 breast
MDA-MB-435 melanoma = tested on: MDA-MB-435 melanoma
SW-620 colon = tested on: SW-620 colon
MCF7 breast = tested on: MCF7 breast
HCT-116 colon = tested on: HCT-116 colon
HCC-2998 colon = tested on: HCC-2998 colon
KM12 colon = tested on: KM12 colon

Structure (SMILES)	growth (T-47D breast)	growth (BT-549 breast)	growth (MDA-MB-435 melanoma)	growth (SW-620 colon)	growth (MCF7 breast)	growth (HCT-116 colon)	growth (HCC-2998 colon)	growth (KM12 colon)
CC/C=C\CCC/C=C1/C(=O)C=C[C@@H]1C/C=C\CCCC(=O)OC	34.4%	-25% (active)	-22.3% (active)	3.05% (active)	17%	-52.4% (active)	8.12% (active)	-20.6% (active)
COc1cccc(C(=O)NNc2nc(Cl)nc(Cl)n2)c1	91.6%	103%	105%	107%	82.8%	108%	95.2%	105%
CS(=O)(=O)c1nnc(-c2ccccc2)s1	44.4%	105%	96.5%	84.8%	77.8%	45.1%	103%	92.7%
O=C1/C(=C/c2ccc(F)cc2)CN(C(=O)C(Cl)Cl)C/C1=C\c1ccc(F)cc1	-22.4% (active)	-80.1% (active)	-93.7% (active)	-73.1% (active)	-60.9% (active)	-92.8% (active)	-89.3% (active)	-66.3% (active)
Cc1c(Cl)cccc1C(=O)Nc1nc2c(s1)CN(C(=O)c1ccc(C(F)(F)F)cc1)CC2	60.9%	24.8%	-12.4% (active)	18.6%	17.3%	8.9% (active)	28.4%	18.9%
Nc1[nH]n2cc(-c3ccc(F)cc3)nc2c1N=Nc1ccc(S(N)(=O)=O)cc1	77.8%	73.9%	78.4%	76.7%	87.7%	62.7%	90.8%	73.1%
COc1ccc(/C=C/c2ccc3ccccc3n2)c(OC)c1	72.8%	67.8%	-5.31% (active)	38.1%	57%	62.3%	72.4%	52.5%
CCN1C(=O)N(CC)C2C1NN=c1s/c(=C\c3ccc(C(F)(F)F)cc3)c(=O)n12 (stereo not given)	64.7%	9.68% (active)	-26.5% (active)	20.7%	15.9%	9.6% (active)	9.59% (active)	15.2%
COc1cccc(CNc2c3ccccc3nc3ccccc23)c1	45.9%	68.7%	43%	25.5%	14.6%	9.89% (active)	39.3%	35.9%
O=C1/C(=C2\SC(=S)N(C3CC3)C2=O)SC(=S)N1C1CC1	94.6%	97.5%	103%	98.4%	91.6%	100%	102%	101%
C/C(Cc1ccc(Cl)cc1)=C(\c1ccc(OCCCN(C)C)cc1)c1ccc(OC(=O)Cc2ccccc2)cc1	71.3%	117%	107%	108%	57.9%	104%	107%	94.7%
CC(C)(C)n1cc(-c2ccnc(NCCCNS(=O)(=O)c3ccc(C(F)(F)F)cc3)c2)c(-c2cccc(F)c2)n1	64.5%	84%	93.7%	90%	66.2%	54.4%	106%	65.7%
CC(=O)Oc1ccc(OC(C)=O)c2ccccc12	-49.6% (active)	96.8%	95.8%	109%	57.3%	51.6%	103%	100%
CNC(=O)c1ccccc1Nc1nc(Nc2cc(OC)c(OC)c(OC)c2)ncc1Br	-25.2% (active)	-93.5% (active)	6.45% (active)	5.27% (active)	1.48% (active)	1.45% (active)	-32.5% (active)	7.57% (active)
Cn1c2c(c3ccc(Cl)c(Cl)c31)C(C#N)C(C)(C)NC2=O (stereo not given)	74.2%	88.1%	80.9%	67.5%	95.3%	76.9%	91.8%	91.9%
COc1ccc(/C=C/C(=O)c2cc3c(N)c(C(=O)Nc4cccc(Cl)c4C)sc3nc2C)cc1	38.9%	-19% (active)	-28.2% (active)	13.2%	7.78% (active)	5.3% (active)	1.15% (active)	7.8% (active)
CCOC(=O)/C=C1\S/C(=N\Nc2cc(=O)[nH]c3ccccc23)N(c2ccccc2)C1=O	94.6%	98.4%	106%	101%	91.5%	98.5%	110%	101%
O=C(NNC(=O)c1nc2cc(F)ccc2n2cccc12)c1cnccn1	38.5%	66%	36.2%	26.4%	34.8%	32.4%	50.7%	28%
O=C(Nc1ccccc1O)c1ccc(CNC(=O)c2ccsc2Nc2ccnc(C(F)(F)F)c2)cc1	25%	51.7%	14.9%	19.1%	24.5%	15.9%	44.5%	30%
Cc1[nH]c(C2CC(c3ccc(C(F)(F)F)c(F)c3)=NN2c2ccccc2)c(C)c1C(=O)NCC(F)(F)F (stereo not given)	65.9%	103%	98.1%	99.1%	56.5%	82.4%	96.5%	87.5%
COc1ccc2c(c1)/C(=N/c1n[nH]c(=S)s1)C(=O)N2	69.6%	113%	104%	91.3%	25.1%	103%	107%	89%
COc1ccc(NC(=O)Nc2ccc(OCCCCCC(=O)NO)cc2)cc1	107%	99.5%	94%	99.7%	98.3%	92.3%	110%	103%
C#CCO[C@H]1CC(CC#C)(CC#C)C(=O)[C@@H]2[C@H]1[C@H]1C[C@@H]3[C@@]4(C)CCC[C@@](C)(C(=O)OC)[C@@H]4CC[C@@]23C=C1C(C)C	84%	101%	100%	95.9%	96.1%	96.1%	103%	63.1%
COc1ccc(/C=C2\CN(C(=O)C(Cl)Cl)C/C(=C\c3ccc(OC)cc3)C2=O)cc1	2.86% (active)	-19.3% (active)	-37.4% (active)	-41.5% (active)	-28.5% (active)	-70.2% (active)	-77% (active)	-70.3% (active)
COc1cc(/C=N/Nc2ccc(Br)cc2)cc(OC)c1OC	30.8%	95.1%	39.5%	46.8%	51%	60.8%	45.7%	16.3%
NS(=O)(=O)c1ccc(C(=O)NN2C(=O)c3c(Br)c(Br)c(Br)c(Br)c3C2=O)cc1	83.1%	106%	103%	101%	81.4%	99.7%	111%	97.5%
CCCCNC(=O)c1cc([N+](=O)[O-])cc(C2CCCCC2)c1O	12%	36.5%	33.3%	68.6%	39.3%	27.8%	25%	39.5%
O=C(NC1CC(F)C1)c1cc2cccnc2n1-c1ccc(Cl)c(Cl)c1 (stereo not given)	82.6%	101%	119%	98.4%	98.3%	94.7%	104%	98.5%
Fc1ccc2[nH]cc(-c3nc(-c4c[nH]c5ccncc45)cs3)c2c1	-30.3% (active)	70%	-75.3% (active)	-63.5% (active)	-46.7% (active)	-85.6% (active)	-74.3% (active)	-67.1% (active)
c1nc2ccc(-c3cc4ccc5[nH]ncc5c4c4c3CCCC4)cc2[nH]1	60.3%	34.1%	21.2%	39.4%	59%	7.07% (active)	75.5%	30.8%
